Laboratory results reported in PubChem BioAssay (NCATS).
Inconclusive results are not listed. Where a call stands in place of a potency, no number is given. Unmarked numbers belong to inactive results. Calls of active or inactive are those of the source. Calls follow the shape of the dose curve; as a rule, active = well fitted inhibition curve with a large enough effect; inconclusive = small, poorly fitted or top-dose-only effect; inactive = no such curve, though single readings can be large or run the other way.

Legend:
[1] = system: Zika virus NS2B-NS3 protease (unlinked complex); assay: Primary screen GU Rhodamine qHTS for Zika virus inhibitors: Unlinked NS2B-NS3 protease assay (AID 1347159); conditions: Recombinant ZIKV NS2B-NS3 protease, Rhodamine110 substrate fluorescence; series mostly up to 107 µM; also: nearly all actives have a fitted effect of over 60% in size
How it was run: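 Enzyme 25 nM in Tris-HCl pH 8.0 + 0.01% Tween 20; compounds up to 114 microM, 15 min RT dark; + Rhod110 substrate 1.5 microM; read t0 and 15 min; delta fluorescence → % inhibition → 4-parameter Hill fit.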

[2] = system: Zika virus NS2B-NS3 protease (linked construct); assay: Primary screen NINDS Rhodamine qHTS for Zika virus inhibitors (AID 1347160); conditions: purified NS2B-NS3 protease, Rhodamine110 substrate fluorescence; series mostly up to 57.1 µM; also: nearly all actives have a fitted effect of over 55% in size
How it was run: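 Enzyme (25 nM, linked NS2B-NS3) was preincubated 15 min with compound in 10 mM Tris-HCl pH 8.0, 0.01% Tween 20. Rhodamine110 substrate (1.5 microM) was then added and fluorescence read at start and after 15 min.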

In the case of NC(=O)Nc1cc(-c2cccc(F)c2)sc1C(=O)NC1CCCNC1 (centres undefined), the Potency [1] is reported as “inactive” and the Potency [2] is reported as “inactive”.

Cn1ncnc1COc1nn2c(-c3cc(F)ccc3F)nnc2cc1C(C)(C)C was tested, and the Potency [1] was “inactive” and the Potency [2] was “inactive”.

In the case of Cc1[nH]nc(C(F)(F)F)c1Cc1sc2c(c1C(=O)N1C[C@](C)(O)CO1)c(=O)n(C)c(=O)n2C(C)C, the Potency [1] is reported as “inactive” and the Potency [2] is reported as “inactive”.

In the case of C=C1C(=O)O[C@@H]2/C=C(\C)C(=O)/C=C/[C@](C)(O)C[C@@H](OC(=O)C(C)C)[C@@H]12, the Potency [1] is reported as “inactive” and the Potency [2] is reported as “inactive”.

For Oc1ccc(CNc2ccccc2F)c2cccnc12, the Potency [1] was “inactive” and the Potency [2] was “inactive”.

With C[C@@H]1O[C@@H](O[C@H]2[C@H](OC(=O)[C@]34CCC(C)(C)C[C@H]3C3=CCC5[C@@]6(C)C[C@H](O)[C@H](O[C@@H]7O[C@H](CO)[C@@H](O)[C@H](O)[C@H]7O)[C@@](C)(CO)C6[C@H](O)C[C@@]5(C)[C@]3(C)C[C@H]4O)OC[C@H](O)[C@@H]2O)[C@H](O)[C@H](O)[C@H]1O[C@@H]1OC[C@@H](O)[C@H](O[C@H]2OC[C@](O)(CO)[C@H]2O)[C@H]1O (some centres undefined) the activity change, negative = inhibition [1] was 7.01% [at 19.1 µM] and the activity change, negative = inhibition [2] was 18.3% [at 10.7 µM].

With Cc1cnc(Nc2ccc(F)cc2Cl)nc1-c1c[nH]c(C(=O)NC(CO)c2cccc(Cl)c2)c1 (centres undefined) the Potency [1] was “inactive” and the Potency [2] was “inactive”.

With Cc1cc(Nc2ncc3cc(-c4c(Cl)cccc4Cl)c(=O)n(C)c3n2)ccc1F the Potency [1] was “inactive” and the Potency [2] was “inactive”.

With COCCOc1cnc2ccn([C@H](C)c3nnc4c(F)cc(-c5cnn(C)c5)cn34)c(=O)c2c1 the Potency [1] was “inactive” and the Potency [2] was “inactive”.

For CC1(C)CCC2(C(=O)OC3OCC(O)C(O)C3O)CCC3(C)C(=CCC4C5(C)CC(O)C(OC6OC(COC7OCC(O)C(O)C7O)C(O)C(O)C6O)C(C)(C)C5CCC43C)C2C1 (centres undefined), the Potency [1] was “inactive” and the Potency [2] was “inactive”.

With CC(C)(C)Nc1nc(Nc2ccc(C(N)=O)cc2)cc(N)c1C#N the Potency [1] was “inactive” and the Potency [2] was “inactive”.

CC(C)=CCC/C(C)=C/CO[C@@H]1O[C@H](CO)[C@@H](O)[C@H](O)[C@H]1O was tested, and the Potency [1] was “inactive” and the Potency [2] was “inactive”.

With CCOC(=O)c1sc(NC(=O)[C@H](C(C)C)n2c(=O)[nH]c3ccccc3c2=O)nc1C the Potency [1] was “inactive” and the Potency [2] was “inactive”.

In the case of CN[C@H](C(=O)N[C@H](C(=O)N(C)[C@H](/C=C(\C)C(=O)O)C(C)C)C(C)(C)C)C(C)(C)c1ccccc1, the Potency [1] is reported as “inactive” and the Potency [2] is reported as “inactive”.

In the case of CC1=C(C)C(=O)OC(C(C)C2CCC3C4CC=C5CC(OC6OC(COC7OC(CO)C(O)C(O)C7O)C(O)C(O)C6O)CC(O)C5(C)C4CCC23C)C1 (centres undefined), the Potency [1] is reported as “inactive” and the Potency [2] is reported as “inactive”.

For CC(C)NCC(C(=O)N1CCN(c2ncnc3c2C(C)CC3O)CC1)c1ccc(Cl)cc1 (centres undefined), the Potency [1] was “inactive” and the Potency [2] was “inactive”.

For O=C(NCc1ccc(F)cc1)C(=O)c1c[nH]c2ccccc12, the Potency [1] was “inactive” and the Potency [2] was “inactive”.

With C[C@H](Nc1ncnc2nc[nH]c12)c1cc2ccc(F)cc2nc1-c1ccccn1 the Potency [1] was “inactive” and the Potency [2] was “inactive”.

For O=C(O)C(O[C@@H]1O[C@H](CO[C@@H]2O[C@H](CO)[C@@H](O)[C@H](O)[C@H]2O)[C@@H](O)[C@H](O)[C@H]1O)c1ccccc1 (some centres undefined), the Potency [1] was “inactive” and the Potency [2] was “inactive”.

In the case of CC(=O)O[C@H]1C[C@@]2(C)[C@@H](CC[C@H]3[C@@]4(C)C=CC(=O)[C@@H](C)[C@@H]4[C@H](O)C(=O)[C@@]32C)/C1=C(/CCC=C(C)C)C(=O)O, the Potency [1] is reported as “inactive” and the Potency [2] is reported as “inactive”.

With O=C(O)c1cn(C2CC2)c2cc(N3C[C@@H]4C[C@H]3CN4)c(F)cc2c1=O the Potency [1] was “inactive” and the Potency [2] was “inactive”.

CC1=CC(=O)CC2C1(O)CCC(C)C21CC(c2ccoc2)OC1=O (centres undefined) was tested, and the Potency [1] was “inactive” and the Potency [2] was “inactive”.

In the case of O=C1CC2(CCCC2)[C@H](O)C(=O)N1CCCCN1CCN(c2ncccn2)CC1, the Potency [1] is reported as “inactive” and the Potency [2] is reported as “inactive”.

In the case of C[C@@H]1O[C@@H](O[C@H]2[C@H](OC(=O)[C@]34CCC(C)(C)C[C@H]3C3=CCC5[C@@]6(C)CC[C@H](O[C@@H]7O[C@H](C(=O)O)[C@@H](O)[C@H](O)[C@H]7O[C@@H]7O[C@H](CO)[C@H](O)[C@H](O)[C@H]7O)[C@@](C)(C=O)C6CC[C@@]5(C)[C@]3(C)C[C@H]4O)O[C@H](C)[C@H](O[C@@H]3O[C@H](C)[C@H](O)[C@H](O)[C@H]3O)[C@@H]2O)[C@H](O)[C@H](O)[C@H]1O[C@@H]1OC[C@@H](O)[C@H](O[C@@H]2O[C@H](CO)[C@@H](O)[C@H](O)[C@H]2O)[C@H]1O (some centres undefined), the activity change, negative = inhibition [1] is reported as 4.39% [at 19.1 µM] and the outcome [2] is reported as “inactive [at 10.7 µM]”.

CO[C@H]1C[C@@H]2CC[C@@H](C)[C@@](O)(O2)C(=O)C(=O)N2CCCC[C@H]2C(=O)O[C@H]([C@H](C)C[C@H]2CC[C@@H](OP(C)(C)=O)[C@H](OC)C2)CC(=O)[C@H](C)/C=C(\C)[C@@H](O)[C@@H](OC)C(=O)[C@H](C)C[C@H](C)/C=C/C=C/C=C/1C was tested, and the Potency [1] was “inactive” and the Potency [2] was “inactive”.

With Fc1ccc2nc(CCC#Cc3ccccn3)cn2c1 the Potency [1] was “inactive” and the Potency [2] was “inactive”.

O=C(O)CC(=O)OC[C@H]1O[C@@H](Oc2ccc3c(c2)OC[C@H]2c4cc5c(cc4O[C@@H]32)OCO5)[C@H](O)[C@@H](O)[C@@H]1O was tested, and the Potency [1] was “inactive” and the Potency [2] was “inactive”.

C=C1C(O)C[C@@H]2C(C(=O)O)=CO[C@@H](O[C@@H]3O[C@H](CO)[C@@H](O)[C@H](O)[C@H]3OC(=O)c3ccc(O)cc3)[C@H]12 (some centres undefined) was tested, and the Potency [1] was “inactive” and the Potency [2] was “inactive”.

With CC(C)c1nnc(-c2ccc(-c3ccccc3)nc2)n1-c1cccc2nonc12 the Potency [1] was “inactive” and the Potency [2] was “inactive”.

COC(=O)C1=CO[C@@H](O[C@@H]2O[C@H](CO)[C@@H](O)[C@H](O)[C@H]2O)[C@@H]2C(CO)=CC[C@]12O was tested, and the Potency [1] was “inactive” and the Potency [2] was “inactive”.

In the case of COc1c(/C=C/C(C)(C)O)ccc2c1C(=O)OCc1cc(C)cc(O)c1O2, the Potency [1] is reported as “inactive” and the Potency [2] is reported as “inactive”.

With CNC(=O)c1ccccc1Nc1nc(Nc2ccc(N3CCNCC3)cc2)ncc1Cl the Potency [1] was “inactive” and the Potency [2] was “inactive”.

For O=C1C=CC(O)(/C=C/C(=O)OC[C@H]2O[C@@H](Oc3ccc(O)cc3)[C@H](O)[C@@H](O)[C@@H]2O)C=C1, the Potency [1] was “inactive” and the Potency [2] was “inactive”.

C=C1C[C@]23C[C@H]1CC[C@H]2C1=C[C@H]2OC(=O)[C@@](C)([C@H]1[C@@H]3C(=O)O)[C@H]2O was tested, and the Potency [1] was “inactive” and the Potency [2] was “inactive”.

With COc1nc2sc(C(=O)NC3CC3)c(N)c2c(C)c1Cl the Potency [1] was “inactive” and the Potency [2] was “inactive”.

C[C@@H]1CC[C@]2(C(=O)O[C@@H]3O[C@H](CO)[C@@H](O)[C@H](O)[C@H]3O)CC[C@]3(C)C(=CCC4[C@@]5(C)C[C@@H](O)[C@H](O)[C@](C)(C(=O)O)C5CC[C@]43C)[C@@H]2[C@]1(C)O (some centres undefined) was tested, and the Potency [1] was “inactive” and the Potency [2] was “inactive”.

In the case of C=C(C)C(=O)O[C@H]1CC2=CC(C/C(C)=C\[C@H]3OC(=O)C(=C)[C@H]13)OC2=O (some centres undefined), the Potency [1] is reported as “inactive” and the Potency [2] is reported as “inactive”.
